Assay results as given in PubChem BioAssay (Tox21).
Results filed as inconclusive are left out. Calls of active or inactive are those of the source. Unless noted, calls follow the shape of the dose curve; as a rule, active = well fitted curve in the direction sought with a large enough effect in the repeat runs; inconclusive = weak or mixed curves; inactive = no such curve, though single readings can be large; an effect the other way counts as inactive or inconclusive.

Key:
[1] = target: Progesterone receptor (Homo sapiens) (UniProt P06401); assay: qHTS assay to identify small molecule antagonists of the progesterone receptor (PR) signaling pathway (AID 1346795; active = well fitted inhibition curve with a large enough effect in the signal ratio in the repeat runs, not every such curve was filed as active; the % refers to the signal ratio)
Sequence of Progesterone receptor (Homo sapiens) (P06401 whole entry, looked up): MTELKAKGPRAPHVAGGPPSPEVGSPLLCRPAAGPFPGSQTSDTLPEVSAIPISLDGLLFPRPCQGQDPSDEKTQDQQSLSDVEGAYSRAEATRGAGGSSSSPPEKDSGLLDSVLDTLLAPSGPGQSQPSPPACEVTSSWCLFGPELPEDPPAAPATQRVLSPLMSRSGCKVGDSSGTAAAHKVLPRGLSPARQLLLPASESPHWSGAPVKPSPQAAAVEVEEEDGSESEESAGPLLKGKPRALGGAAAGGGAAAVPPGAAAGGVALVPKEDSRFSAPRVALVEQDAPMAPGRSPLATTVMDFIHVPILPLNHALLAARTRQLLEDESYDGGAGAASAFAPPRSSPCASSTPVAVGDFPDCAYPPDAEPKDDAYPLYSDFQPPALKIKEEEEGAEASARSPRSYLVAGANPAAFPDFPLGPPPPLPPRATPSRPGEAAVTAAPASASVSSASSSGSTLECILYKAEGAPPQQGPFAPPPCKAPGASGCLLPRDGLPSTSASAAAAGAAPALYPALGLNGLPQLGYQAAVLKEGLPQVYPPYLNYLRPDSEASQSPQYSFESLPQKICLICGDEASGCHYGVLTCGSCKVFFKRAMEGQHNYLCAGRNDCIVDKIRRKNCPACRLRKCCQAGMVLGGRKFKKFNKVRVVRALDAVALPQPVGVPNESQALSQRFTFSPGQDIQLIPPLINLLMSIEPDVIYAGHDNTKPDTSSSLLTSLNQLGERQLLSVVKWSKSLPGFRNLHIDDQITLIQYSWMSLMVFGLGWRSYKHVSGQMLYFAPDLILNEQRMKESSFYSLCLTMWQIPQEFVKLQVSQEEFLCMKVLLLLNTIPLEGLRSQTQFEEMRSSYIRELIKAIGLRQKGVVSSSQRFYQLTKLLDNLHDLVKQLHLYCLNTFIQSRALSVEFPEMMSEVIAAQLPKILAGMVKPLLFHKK
How it was run: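 Antagonist mode with agonist R5020 at 1 nM final and 16 hr incubation at 37C. Reporter was beta-lactamase driven by UAS in HEK293T (PR-UAS-bla), 2% charcoal-stripped serum; signal from LiveBLAzer FRET substrate, 2 hr at room temperature.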

[2] = qHTS assay to identify small molecule antagonists of the progesterone receptor (PR) signaling pathway - cell viability counter screen (AID 1346798); also: series mostly up to about 92 µM; nearly all actives have a fitted effect of over 50% in size
How it was run: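 Cytotoxicity read as CellTiter-Glo luminescence (30 min, room temperature) in the same wells as the beta-lactamase readout. HEK293T PR-UAS-bla cells in charcoal-stripped 2% FBS received compound and R5020, then 16 h at 37C, 5% CO2.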

[3] = qHTS assay to identify small molecule agonists of the progesterone receptor (PR) signaling pathway - cell viability counter screen (AID 1346799; calls by dose curve; also: nearly all actives have a fitted effect of over 45% in size; also: potency is read from the fitted curve at half-maximal effect)
How it was run: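 Cytotoxicity measured by CellTiter-Glo luminescence (30 min, RT) in the same wells as the PR beta-lactamase agonist read. Those HEK293T cells had 16 h compound treatment at 37 C in 2% charcoal-stripped FBS medium.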

[4] = qHTS assay to identify small molecule antagonists of the TGF-beta/Smad signaling pathway - cell viability counter screen (AID 1346824); also: nearly all actives have a fitted effect of over 50% in size
How it was run: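 SBE-bla HEK 293T cells, incubated overnight, then compound plus 0.25 ng/mL TGF-beta1 (stock added) for 5 hr at 37 C. Viability was read in the same wells by CellTiter-Glo luminescence after 30 min at room temperature.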

[5] = qHTS assay to identify small molecule agonists of the TGF-beta/Smad signaling pathway - cell viability counter screen (AID 1346829); also: top concentration of the series differs between compounds; nearly all actives have a fitted effect of over 45% in size
How it was run: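 SBE-bla HEK 293T cells plated overnight, compound exposure 5 hr at 37 C. Viability read in the same wells by CellTiter-Glo luminescence after 30 min at room temperature, following the beta-lactamase read.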

[6] = qHTS assay to identify small molecule agonists of the TGF-beta/Smad signaling pathway (AID 1346859; active = well fitted activation curve with a large enough effect in the signal ratio in the repeat runs, not every such curve was filed as active; the % refers to the signal ratio; also: series mostly up to about 77 µM)
How it was run: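 Fluorescence (ex 405 nm; em 460 and 530 nm) was read 2 h after LiveBLAzer FRET substrate at RT. The preceding compound treatment of overnight-plated SBE-bla HEK293T cells lasted 5 h at 37 C.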

[7] = target: Thyrotropin-releasing hormone receptor (Homo sapiens) (UniProt P34981); assay: qHTS assay to identify small molecule antagonists of the thyrotropin-releasing hormone receptor (TRHR) signaling pathway (AID 1346877; active = well fitted inhibition curve with a large enough effect in the repeat runs, not every such curve was filed as active; also: series mostly up to about 51 µM)
Sequence of Thyrotropin-releasing hormone receptor (Homo sapiens) (P34981 whole entry, looked up): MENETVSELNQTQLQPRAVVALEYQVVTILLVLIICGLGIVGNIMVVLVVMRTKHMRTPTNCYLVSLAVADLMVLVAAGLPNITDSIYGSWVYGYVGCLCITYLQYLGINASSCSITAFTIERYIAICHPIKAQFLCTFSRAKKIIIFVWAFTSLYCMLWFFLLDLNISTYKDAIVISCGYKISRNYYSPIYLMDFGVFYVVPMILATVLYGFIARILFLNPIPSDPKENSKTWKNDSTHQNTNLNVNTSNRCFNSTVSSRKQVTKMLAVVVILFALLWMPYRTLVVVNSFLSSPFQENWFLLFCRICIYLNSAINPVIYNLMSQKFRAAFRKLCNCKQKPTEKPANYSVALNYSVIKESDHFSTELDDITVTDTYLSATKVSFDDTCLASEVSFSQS
How it was run: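 Antagonist mode: after a 5 min room-temperature compound exposure, cells were stimulated with 1 nM (final) TRH. Dye-loaded TRHR-HEK293 cells were used, and calcium-dependent fluorescence was followed for 3 min, with 15-point titrations run in triplicate.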

[8] = target: Thyrotropin-releasing hormone receptor (Homo sapiens) (UniProt P34981); assay: qHTS assay to identify small molecule agonists of the thyrotropin-releasing hormone receptor (TRHR) signaling pathway (AID 1346891; calls by dose curve; also: series mostly up to about 58 µM)
How it was run: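 Agonist-mode intracellular calcium readout: kinetic fluorescence over 3 min at 1 s intervals after compound addition to TRHR-HEK293 cells (18 h seeded, 2 h dye-loaded at 37 C). Fifteen concentrations, triplicates.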

[9] = Human pregnane X receptor (PXR) small molecule agonists, qHTS cell viability counter screen (AID 1346977); also: nearly all actives have a fitted effect of over 50% in size
How it was run: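 Same-well viability read: CellTiter-Fluor added after 23 hr compound exposure, fluorescence measured 1 hr later. Cells were PXR-Luc HepG2 seeded at 2,000/well in 5% charcoal-stripped FBS medium, rested 5 hr before dosing at 37 C.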

[10] = Caspase-3/7 induction in HepG2 cells by small molecules, qHTS assay (AID 1346978); also: nearly all actives have a fitted effect of over 15% in size
How it was run: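 Wild-type HepG2 cells, 2,000/well, settled 5 hr at 37 C and 5% CO2, then compound-treated for 17 hr; caspase-3/7 activity read by luminescent Caspase-Glo 3/7 after 30 min at room temperature.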
% is scaled to controls: 0 for no effect and ±100 for the full control effect.

COc1cc(C(=O)OC(COCCC(C)C)CN2CCOCC2)cc(OC)c1OC (stereo unspecified)
inactive: Potency [1] | Potency [2] | Potency [3] | outcome [4] | outcome [5] | outcome [6] | outcome [7] | Potency [8] | Potency [9] | outcome [10]

[O-][n+]1cccc(CO)c1
inactive: Potency [1] | Potency [2] | Potency [3] | outcome [4] | outcome [5] | outcome [6] | outcome [7] | Potency [8] | Potency [9] | outcome [10]

CC[N+](CC)(CC)CCOc1cccc(OCC[N+](CC)(CC)CC)c1OCC[N+](CC)(CC)CC
inactive: Potency [1] | Potency [2] | outcome [4] | outcome [5] | outcome [6] | Potency [9] | outcome [10]

CC(C)COC(=O)c1ccc(N)cc1
inactive: Potency [1] | Potency [2] | outcome [4] | outcome [5] | outcome [6] | outcome [7] | Potency [8] | Potency [9] | outcome [10]

CCCCCCC1CCC(=O)O1 (stereo unspecified)
inactive: Potency [1] | Potency [2] | outcome [4] | outcome [5] | outcome [6] | outcome [7] | Potency [8] | outcome [10]

C[N+]1(C)CCCC(OC(=O)C(O)(c2ccccc2)c2ccccc2)C1 (stereo unspecified)
inactive: Potency [1] | Potency [2] | outcome [4] | outcome [5] | outcome [6] | Potency [9] | outcome [10]

CCN(Cc1ccccc1)c1ccccc1
active: Potency [3] 67.8 µM
inactive: Potency [1] | outcome [4] | outcome [5] | outcome [6] | outcome [7] | Potency [8] | Potency [9] | outcome [10]

O=S(=O)(O)c1cccc(S(=O)(=O)O)c1
inactive: Potency [1] | Potency [2] | outcome [4] | outcome [5] | outcome [6] | Potency [9] | outcome [10]

COc1ccc2cc1Oc1cc3c(cc1OC)CC[N+](C)(C)[C@H]3Cc1ccc(cc1)Oc1c(OC)c(OC)cc3c1[C@@H](C2)[N+](C)(C)CC3
inactive: Potency [1] | Potency [2] | outcome [4] | outcome [5] | outcome [6] | outcome [7] | Potency [8] | Potency [9] | outcome [10]

O=C(O)c1cn(C2CC2)c2cc(N3CCNCC3)c(F)cc2c1=O
inactive: Potency [1] | Potency [2] | outcome [4] | outcome [5] | outcome [6] | Potency [9]

Nc1ccn([C@@H]2O[C@H](CO)[C@@H](O)C2(F)F)c(=O)n1
inactive: Potency [1] | Potency [2] | outcome [4] | outcome [5] | outcome [6] | Potency [9] | outcome [10]

CCCCCCCCN1CCCC1=O
inactive: Potency [1] | Potency [3] | outcome [4] | outcome [5] | outcome [6] | outcome [7] | Potency [8] | Potency [9] | outcome [10]

CC1=C(C/C=C(\C)CCC[C@H](C)CCC[C@H](C)CCCC(C)C)C(=O)c2ccccc2C1=O
inactive: Potency [1] | Potency [2] | outcome [4] | outcome [5] | outcome [6] | Potency [9] | outcome [10]

CCCCN1C=CN(C)C1
inactive: activity change, negative = inhibition [1] 3.82% [at 18.9 µM] | activity change, negative = cytotoxicity [2] -2.54% [at 18.9 µM] | viability change, negative = cytotoxic [4] -11.6% [at 15.8 µM] | activity change, negative = cytotoxicity [5] -1.56% [at 15.8 µM] | activation [6] 4.63% [at 15.8 µM] | activity change, negative = cytotoxicity [9] -1.91% [at 19 µM] | caspase activation [10] 1.6% [at 19 µM]

CN(C)CCCCCCN(C)C
inactive: Potency [1] | Potency [2] | outcome [4] | outcome [6] | outcome [7] | Potency [8] | Potency [9] | outcome [10]

CCCCOCCOC(=O)COc1cc(Cl)c(Cl)cc1Cl
inactive: Potency [1] | Potency [2] | outcome [4] | outcome [5] | outcome [6] | outcome [7] | Potency [8] | outcome [10]

NC(=O)Cc1cccc2ccccc12
inactive: Potency [1] | Potency [2] | outcome [4] | outcome [5] | outcome [6] | outcome [7] | Potency [8] | Potency [9] | outcome [10]

C=CCOCC(O)CO (stereo unspecified)
inactive: Potency [1] | Potency [2] | outcome [4] | outcome [5] | outcome [6] | outcome [7] | Potency [8] | Potency [9] | outcome [10]

O=C(O)CCSCCC(=O)O
inactive: Potency [1] | Potency [2] | outcome [4] | outcome [5] | outcome [6] | Potency [9] | outcome [10]

O=S(=O)(O)c1cccc2c(S(=O)(=O)O)cccc12
inactive: Potency [1] | Potency [3] | outcome [4] | outcome [5] | outcome [6] | outcome [7] | Potency [8]

CC(CC=O)CC(C)(C)C (stereo unspecified)
inactive: Potency [1] | Potency [2] | outcome [4] | outcome [6] | outcome [7] | Potency [8] | Potency [9] | outcome [10]

CC(=O)C1CCCCC1=O (stereo unspecified)
inactive: Potency [1] | Potency [2] | outcome [4] | outcome [5] | outcome [6] | outcome [7] | Potency [8] | Potency [9] | outcome [10]

[Ca+2]
inactive: Potency [1] | Potency [2] | outcome [4] | outcome [5] | outcome [6] | Potency [9]

CCCCS(=O)(=O)N[C@@H](Cc1ccc(OCCCCC2CCNCC2)cc1)C(=O)O
inactive: Potency [1] | Potency [2] | outcome [4] | outcome [5] | outcome [6] | outcome [7] | Potency [8] | Potency [9]

OCCCCCO
inactive: Potency [1] | Potency [3] | outcome [4] | outcome [6] | outcome [7] | Potency [8] | Potency [9]

CC(C)CCCO
inactive: Potency [1] | Potency [2] | outcome [4] | outcome [5] | outcome [6] | outcome [7] | Potency [8] | Potency [9] | outcome [10]

CCCCCCCC1CCCC1=O (stereo unspecified)
inactive: Potency [1] | Potency [2] | outcome [4] | outcome [5] | outcome [6] | Potency [9] | outcome [10]

Cc1ncc(COP(=O)(O)O)c(C=O)c1O
inactive: Potency [1] | Potency [3] | outcome [4] | outcome [5] | outcome [6] | outcome [7] | Potency [8] | Potency [9]

O=C(CO)[C@@H](O)[C@H](O)[C@@H](O)CO
inactive: Potency [1] | Potency [2] | outcome [4] | outcome [5] | outcome [6] | outcome [7] | Potency [8] | Potency [9] | outcome [10]
